For some of these results: Potency and affinity values are given separately.

Set-up in all cases: scale not given: direction of the effect not stated beside the values
Experiment [1] has as its target Protein translocase subunit SecA (Escherichia coli (strain K12)) (UniProt P10408). Description: Assay to Identify E. coli SecA ATPase Inhibitors. The following applies: 30 µM. The format is functional.
Experiment [2] deals with T1, Ubiquitin-activating enzyme e1, putative (Leishmania donovani (strain BPK282A1)) (UniProt E9BSI1).
T1 sequence (whole entry): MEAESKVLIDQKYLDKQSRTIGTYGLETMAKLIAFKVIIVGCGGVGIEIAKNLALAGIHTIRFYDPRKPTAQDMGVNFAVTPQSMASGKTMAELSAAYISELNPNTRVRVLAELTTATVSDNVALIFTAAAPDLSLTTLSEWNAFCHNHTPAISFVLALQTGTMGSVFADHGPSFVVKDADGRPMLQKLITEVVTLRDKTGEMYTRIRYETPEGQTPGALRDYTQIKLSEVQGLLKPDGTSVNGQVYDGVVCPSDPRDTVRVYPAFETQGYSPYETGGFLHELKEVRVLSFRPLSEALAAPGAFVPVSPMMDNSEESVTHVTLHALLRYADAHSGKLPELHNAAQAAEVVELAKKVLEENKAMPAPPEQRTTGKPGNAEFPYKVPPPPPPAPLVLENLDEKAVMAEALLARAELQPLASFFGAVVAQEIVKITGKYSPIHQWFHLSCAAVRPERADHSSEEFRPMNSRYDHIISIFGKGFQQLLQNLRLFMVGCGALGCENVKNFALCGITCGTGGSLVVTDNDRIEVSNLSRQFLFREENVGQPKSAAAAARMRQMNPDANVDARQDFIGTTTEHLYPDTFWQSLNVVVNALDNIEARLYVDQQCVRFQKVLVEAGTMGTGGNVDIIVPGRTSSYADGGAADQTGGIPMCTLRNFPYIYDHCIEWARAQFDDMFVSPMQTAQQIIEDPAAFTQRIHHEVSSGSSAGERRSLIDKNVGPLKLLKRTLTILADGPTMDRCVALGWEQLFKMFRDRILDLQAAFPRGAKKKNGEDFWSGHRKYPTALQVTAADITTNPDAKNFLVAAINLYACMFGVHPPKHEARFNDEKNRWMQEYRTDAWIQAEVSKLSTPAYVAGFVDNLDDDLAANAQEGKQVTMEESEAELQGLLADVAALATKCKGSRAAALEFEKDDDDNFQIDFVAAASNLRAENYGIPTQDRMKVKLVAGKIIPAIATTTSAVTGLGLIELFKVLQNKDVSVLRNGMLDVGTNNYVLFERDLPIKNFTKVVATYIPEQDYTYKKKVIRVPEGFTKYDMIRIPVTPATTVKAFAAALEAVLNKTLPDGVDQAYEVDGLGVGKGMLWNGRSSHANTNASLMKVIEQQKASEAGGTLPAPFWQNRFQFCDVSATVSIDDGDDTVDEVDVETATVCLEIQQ
Nature of the experiment: Leishmania donovani Ubiquitin Activating Enzyme (LdE1). The format is functional. The following applies: 30 µM.

The target in experiment [3] is AMP-activated protein kinase, AMPK (Homo sapiens) (UniProt P54646+O43741+P54619+Q9UGJ0+Q9Y478+Q13131+Q9UGI9). Nature of the experiment: AMP-dependent Kinase enzyme assay. An in vitro enzyme assay that detects ADP turnover that is directly proportional to AMPK activity. This uses naive AMPK that is activated during the assay with MK-8722. As to conditions: 30 µM. The format is functional.

Experiment [4] deals with Sialic acid-binding Ig-like lectin 9 (Homo sapiens) (UniProt Q9Y336). Description: Hs-Siglec9 ALPHAscreen SOP 20170721. As to conditions: 10 µM. For orientation: In Alpha technology, singlet oxygen from a donor bead excites a nearby acceptor bead.
Sialic acid-binding Ig-like lectin 9 (Homo sapiens), sequence (Q9Y336 whole entry): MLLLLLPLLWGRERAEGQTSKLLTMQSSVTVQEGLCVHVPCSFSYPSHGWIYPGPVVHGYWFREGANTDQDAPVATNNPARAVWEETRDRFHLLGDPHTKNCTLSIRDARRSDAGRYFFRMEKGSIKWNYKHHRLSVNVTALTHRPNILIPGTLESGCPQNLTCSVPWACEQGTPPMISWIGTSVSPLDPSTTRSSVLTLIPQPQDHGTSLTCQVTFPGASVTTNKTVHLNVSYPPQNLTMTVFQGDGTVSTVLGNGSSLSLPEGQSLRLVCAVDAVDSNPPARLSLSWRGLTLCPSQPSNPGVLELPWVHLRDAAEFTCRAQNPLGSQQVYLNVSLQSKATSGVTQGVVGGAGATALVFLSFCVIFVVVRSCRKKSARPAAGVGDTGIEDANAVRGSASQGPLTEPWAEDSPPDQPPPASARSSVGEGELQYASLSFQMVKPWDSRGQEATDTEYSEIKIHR
The subject of the next experiment is Trypanosoma cruzi. Description: Trypanosoma cruzi phosphomannomutase and mannose-1-phosphate guanylyltransferase assay. The format is functional. The following applies: 10 µM.
The target in experiment [5] is T2, Arginase-2, mitochondrial (Homo sapiens) (UniProt P78540).
T2 sequence (whole entry): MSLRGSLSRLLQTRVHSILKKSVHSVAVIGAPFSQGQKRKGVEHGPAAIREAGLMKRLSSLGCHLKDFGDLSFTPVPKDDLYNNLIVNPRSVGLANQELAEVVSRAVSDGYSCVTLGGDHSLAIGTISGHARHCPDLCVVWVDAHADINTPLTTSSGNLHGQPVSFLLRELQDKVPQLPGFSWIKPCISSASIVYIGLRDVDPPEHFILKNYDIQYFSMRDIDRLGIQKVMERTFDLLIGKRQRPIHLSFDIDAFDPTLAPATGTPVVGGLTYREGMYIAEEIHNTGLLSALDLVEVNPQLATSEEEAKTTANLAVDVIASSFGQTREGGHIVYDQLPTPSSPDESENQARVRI
Nature of the experiment: in vitro enzyme assay to detect the production of urea directly proportional to the activity of Arginase II. Note: in the data most compounds retested in dose-response had high values. In kind it is functional. As to conditions: 33.3 µM.

Experiment [6] has as its target T3, Proteasome subunit beta (Trypanosoma cruzi) (UniProt O96673).
T3 sequence (whole entry): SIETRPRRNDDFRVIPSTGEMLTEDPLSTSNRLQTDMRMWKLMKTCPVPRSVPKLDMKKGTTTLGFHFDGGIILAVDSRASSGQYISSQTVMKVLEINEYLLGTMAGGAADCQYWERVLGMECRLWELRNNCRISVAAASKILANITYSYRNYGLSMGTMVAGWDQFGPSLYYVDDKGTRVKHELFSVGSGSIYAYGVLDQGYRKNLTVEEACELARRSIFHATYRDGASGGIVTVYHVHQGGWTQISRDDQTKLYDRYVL
Nature of the experiment: Trypanosoma cruzi proteasome chymotrypsin-like activity (TcProtChymo) assay. Note: in the data most compounds retested in dose-response had high values. The format is functional. As to conditions: 9.37 µM.

For another experiment, the species on record is Homo sapiens. Nature of the experiment: To identify inhibition of the IFN signalling (Jak-Stat) pathway via expression of an eGFP reporter gene under the control of an IFN-stimulated response element (ISRE) containing MxA promoter. In kind it is functional. As to conditions: 30 µM. A general note: Reporter assays use an easily measured gene product as a stand-in for the process of interest.

Experiment [7] has as its target T4, Tyrosyl-tRNA synthetase, putative (Trypanosoma cruzi (strain CL Brener)) (UniProt Q4DSP6).
T4 sequence (whole entry): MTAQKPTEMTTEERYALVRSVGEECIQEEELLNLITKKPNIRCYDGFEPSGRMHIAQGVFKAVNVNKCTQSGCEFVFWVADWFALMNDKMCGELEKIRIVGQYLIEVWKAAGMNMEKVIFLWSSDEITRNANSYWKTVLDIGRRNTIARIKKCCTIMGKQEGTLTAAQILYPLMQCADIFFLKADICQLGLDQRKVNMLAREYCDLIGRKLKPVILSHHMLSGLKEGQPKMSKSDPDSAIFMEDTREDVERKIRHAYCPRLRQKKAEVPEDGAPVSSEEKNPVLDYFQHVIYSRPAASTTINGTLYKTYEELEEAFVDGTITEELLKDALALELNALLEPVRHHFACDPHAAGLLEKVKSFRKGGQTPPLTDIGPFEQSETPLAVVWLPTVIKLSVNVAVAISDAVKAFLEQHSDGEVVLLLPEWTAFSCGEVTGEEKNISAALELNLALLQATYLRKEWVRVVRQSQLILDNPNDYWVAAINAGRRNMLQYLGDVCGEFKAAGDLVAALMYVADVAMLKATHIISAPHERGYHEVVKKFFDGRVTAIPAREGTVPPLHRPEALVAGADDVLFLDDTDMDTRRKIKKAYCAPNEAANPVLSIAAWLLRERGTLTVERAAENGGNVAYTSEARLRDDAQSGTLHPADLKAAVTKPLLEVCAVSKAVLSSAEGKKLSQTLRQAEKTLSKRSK
Nature of the experiment: Trypanosoma cruzi tyrosyl tRNA synthetase (TcYRS) _High Tyrosine SOP. Note: in the data most compounds retested in dose-response had high values. In kind it is functional. The following applies: 30 µM.

Experiment [8] addresses T4, Tyrosyl-tRNA synthetase, putative (Trypanosoma cruzi (strain CL Brener)). Nature of the experiment: Trypanosoma cruzi tyrosyl tRNA synthetase (TcYRS) SOP. In kind it is functional. The following applies: 30 µM.
Experiment [9] addresses Chromo domain-containing protein 1 (Saccharomyces cerevisiae (strain ATCC 204508 / S288c) (Baker's yeast)) (UniProt P32657). Description: ScCHD-1 Enzyme Inhibition Assay. Note: in the data most compounds retested in dose-response had high values. The format is functional. The following applies: 30 µM.

Chromo domain-containing protein 1 (Saccharomyces cerevisiae (strain ATCC 204508 / S288c) (Baker's yeast)), sequence (P32657 whole entry, the tested form may be a part): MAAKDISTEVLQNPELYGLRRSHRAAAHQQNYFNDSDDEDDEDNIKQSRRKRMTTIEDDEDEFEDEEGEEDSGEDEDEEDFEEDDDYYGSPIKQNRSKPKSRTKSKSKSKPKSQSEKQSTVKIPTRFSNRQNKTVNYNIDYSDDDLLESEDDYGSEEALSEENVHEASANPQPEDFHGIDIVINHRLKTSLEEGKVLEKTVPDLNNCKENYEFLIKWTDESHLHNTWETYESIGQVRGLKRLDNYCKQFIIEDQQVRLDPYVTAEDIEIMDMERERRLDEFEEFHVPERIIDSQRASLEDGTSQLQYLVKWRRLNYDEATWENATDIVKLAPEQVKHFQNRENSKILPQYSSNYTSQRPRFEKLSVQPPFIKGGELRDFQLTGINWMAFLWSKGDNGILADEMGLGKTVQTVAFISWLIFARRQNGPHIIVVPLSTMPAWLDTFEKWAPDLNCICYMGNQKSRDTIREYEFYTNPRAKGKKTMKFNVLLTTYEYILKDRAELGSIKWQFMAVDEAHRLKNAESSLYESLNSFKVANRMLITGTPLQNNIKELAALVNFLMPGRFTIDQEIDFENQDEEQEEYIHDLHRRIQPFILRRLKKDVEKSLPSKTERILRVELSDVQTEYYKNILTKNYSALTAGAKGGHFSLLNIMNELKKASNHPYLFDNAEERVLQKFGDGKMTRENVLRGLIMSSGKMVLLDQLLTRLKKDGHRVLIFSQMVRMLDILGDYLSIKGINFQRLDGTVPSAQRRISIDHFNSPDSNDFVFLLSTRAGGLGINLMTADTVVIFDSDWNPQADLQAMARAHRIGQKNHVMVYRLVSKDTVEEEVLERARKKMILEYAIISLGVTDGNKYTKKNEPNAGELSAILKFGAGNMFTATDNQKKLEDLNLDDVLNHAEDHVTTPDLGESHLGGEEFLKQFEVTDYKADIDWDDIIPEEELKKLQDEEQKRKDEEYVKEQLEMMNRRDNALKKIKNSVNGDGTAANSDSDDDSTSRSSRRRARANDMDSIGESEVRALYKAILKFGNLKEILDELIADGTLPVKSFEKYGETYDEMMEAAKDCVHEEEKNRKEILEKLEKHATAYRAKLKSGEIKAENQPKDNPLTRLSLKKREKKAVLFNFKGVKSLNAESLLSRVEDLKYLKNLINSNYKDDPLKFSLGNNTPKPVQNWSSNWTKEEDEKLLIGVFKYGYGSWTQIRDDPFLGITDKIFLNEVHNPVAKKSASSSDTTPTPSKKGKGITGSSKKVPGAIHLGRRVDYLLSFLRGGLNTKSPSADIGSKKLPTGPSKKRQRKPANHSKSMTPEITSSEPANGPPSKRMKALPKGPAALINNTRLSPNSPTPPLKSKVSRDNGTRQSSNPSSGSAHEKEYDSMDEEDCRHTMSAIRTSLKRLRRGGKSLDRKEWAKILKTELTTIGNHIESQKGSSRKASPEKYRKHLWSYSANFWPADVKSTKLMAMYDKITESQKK
Protein translocase subunit SecA (Escherichia coli (strain K12)), sequence (P10408 whole entry): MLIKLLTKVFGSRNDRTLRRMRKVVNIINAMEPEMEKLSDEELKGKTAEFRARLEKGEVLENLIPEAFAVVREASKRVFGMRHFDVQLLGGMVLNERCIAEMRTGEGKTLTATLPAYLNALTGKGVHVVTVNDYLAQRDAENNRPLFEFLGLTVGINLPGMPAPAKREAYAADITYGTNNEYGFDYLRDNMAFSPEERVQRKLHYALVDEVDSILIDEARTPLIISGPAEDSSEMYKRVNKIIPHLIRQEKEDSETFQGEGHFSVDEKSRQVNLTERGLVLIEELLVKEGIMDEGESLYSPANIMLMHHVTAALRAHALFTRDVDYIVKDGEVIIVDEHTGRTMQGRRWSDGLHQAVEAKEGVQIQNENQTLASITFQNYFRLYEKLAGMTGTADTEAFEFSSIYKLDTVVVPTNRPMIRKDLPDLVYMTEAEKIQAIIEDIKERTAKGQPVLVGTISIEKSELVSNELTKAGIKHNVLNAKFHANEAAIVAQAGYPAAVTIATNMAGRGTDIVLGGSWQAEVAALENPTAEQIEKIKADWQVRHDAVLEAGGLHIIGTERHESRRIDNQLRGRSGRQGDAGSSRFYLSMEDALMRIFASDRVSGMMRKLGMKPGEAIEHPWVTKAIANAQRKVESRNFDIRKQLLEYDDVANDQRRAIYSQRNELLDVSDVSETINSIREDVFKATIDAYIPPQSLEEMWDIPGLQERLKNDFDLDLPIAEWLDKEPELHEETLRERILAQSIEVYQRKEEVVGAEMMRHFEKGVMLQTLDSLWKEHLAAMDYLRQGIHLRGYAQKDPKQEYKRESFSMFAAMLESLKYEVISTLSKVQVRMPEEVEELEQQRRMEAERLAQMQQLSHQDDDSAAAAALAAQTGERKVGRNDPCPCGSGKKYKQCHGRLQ

Turning to `COCC1CCCN(C(=O)c2cc(Cn3ccc4ccccc43)[nH]n2)C1` (stereo unspecified), the Percent Effect was -5.5% in experiment [1]; -7.79% in experiment [2]; 0.36% in [3]; 11.2% in experiment [4]; 8.75% in the experiment on Trypanosoma cruzi; -81.4% in experiment [5]. For the same compound, the Percent Effect in [6] was -0.666%; in the experiment listed under Homo sapiens, -41.3%; in [7], 14%; in experiment [8], 18.5%; in experiment [9] it was 127%.

With `O=C(c1cnn(-c2ccccc2F)c1)N1CCN(CCO)CC1`, the Percent Effect was -0.313% in experiment [1]; 2.67% in experiment [2]; -3.7% in experiment [3]; 3.26% in [4]; 5.36% with Trypanosoma cruzi; 16.1% in experiment [5]. Moreover, the Percent Effect was 0.698% in experiment [6]; -20% in the experiment listed under Homo sapiens; -0.546% in [7]; 3.7% in experiment [8]; -1.23% in [9].

As for `COCc1cccc(CNC(=O)CN2CCCC2c2noc(C)n2)c1` (stereo unspecified), the Percent Effect was -2.68% in experiment [1]; 23.7% in experiment [2]; -2.93% in experiment [3]; 3.2% in [4]; 5.83% in the experiment on Trypanosoma cruzi; -2.68% in experiment [5]. In addition, the Percent Effect was 15.5% in [6]; 1.75% in the experiment filed under Homo sapiens; 4.41% in [7]; 24.4% in [8]; -13% in experiment [9].

Turning to `Cc1noc(CCCC(=O)NC(C)c2cn(-c3ccccc3)nn2)n1` (stereo unspecified), the Percent Effect was -1.64% in [1]; 0% in [2]; 3.68% in experiment [3]; 6.5% in experiment [4]; 6.58% with Trypanosoma cruzi; 1.15% in [5]. In addition, the Percent Effect was 6.35% in experiment [6]; -19.3% in the experiment listed under Homo sapiens; 2.45% in [7]; 4.88% in experiment [8]; -6.39% in [9].

Take `CNS(=O)(=O)Cc1ccc(CNC(=O)c2ccc(C)[nH]c2=O)cc1`: the Percent Effect in experiment [1] is -4.48%; in experiment [2], 28.6%; in [3] it was -2.88%; in experiment [4], 7.58%; with Trypanosoma cruzi it was 6.37%; in experiment [5], -1.07%. Besides, the Percent Effect is 5.91% in experiment [6]; -2.15% in the experiment filed under Homo sapiens; 10.7% in experiment [7]; 26.8% in experiment [8]; -6.56% in experiment [9].

Take `C=Cn1ncc(CN2C[C@@H]3CCCN3C[C@@H]2Cc2ccccc2)c1C`: the Percent Effect in experiment [1] is -3.58%; in [2], 4.05%; in experiment [3], 3.48%; in experiment [4], 4.39%; with Trypanosoma cruzi it was 2.37%; in experiment [5], 0.696%. Besides, the Percent Effect in experiment [6] was 11.2%; in the experiment listed under Homo sapiens it was 26.4%; in experiment [7] it was 6.45%; in experiment [8] it was 14.3%; in [9], -13%.

For `CC(C)n1ncc2c1NC(=O)CSC2C(C)(C)C` (stereo unspecified), the Percent Effect was -4% in experiment [1]; 17.3% in [2]; -3.06% in experiment [3]; 7.25% in [4]; 3.14% in the experiment on Trypanosoma cruzi; -3.7% in experiment [5]. For the same compound, the Percent Effect was 8.69% in experiment [6]; 8.09% in the experiment listed under Homo sapiens; 5.29% in [7]; 12.8% in experiment [8]; -8.28% in [9].

On to `COc1ccc2c(ccn2CCC(=O)O)c1`, for which the Percent Effect in experiment [1] is -6.14%; in experiment [2], 4%; in experiment [3] it was -3.9%; in [4], -8.49%; in the experiment with Trypanosoma cruzi, -8.45%; in experiment [5], -7.22%. For the same compound, the Percent Effect is 6.1% in [6]; 21.8% in the experiment listed under Homo sapiens; 3.17% in experiment [7]; -5.13% in [8]; -7.85% in [9].

Regarding `O=C1NCCN1C1CCCN(Cc2nnc(-c3ccc(F)cc3)o2)C1` (stereo unspecified), the Percent Effect in experiment [1] is -1.01%; in [2], 2.7%; in experiment [3] it was -4.34%; in experiment [4], 16.6%; in the experiment on Trypanosoma cruzi it was 6.04%; in experiment [5] it was 2.03%. Besides, the Percent Effect is 9.7% in [6]; -7.13% in the experiment filed under Homo sapiens; 3.96% in experiment [7]; 15.8% in experiment [8]; -2.67% in experiment [9].

In the case of `Cc1ccc(-c2cc(N)c(=O)n(CC(=O)NC3CCCCC3)n2)s1`, the Percent Effect in experiment [1] is -4.68%; in experiment [2], 6.76%; in experiment [3] it was 14.2%; in experiment [4], 4.48%; in the experiment with Trypanosoma cruzi, -4.74%; in experiment [5] it was 4.41%. Also, the Percent Effect in experiment [6] is 8.42%; in the experiment listed under Homo sapiens, 15.6%; in experiment [7], 1.07%; in [8], 6.49%; in experiment [9] it was -8.72%.

Regarding `O=c1c2sccc2nc2n1CCN(Cc1cccs1)CC2`, the Percent Effect in experiment [1] is -2.34%; in experiment [2], 12.2%; in experiment [3], 10.7%; in experiment [4], 1.3%; in the experiment with Trypanosoma cruzi, -0.395%; in experiment [5] it was -1.16%. The Percent Effect was 10.9% in experiment [6]; 12.6% in the experiment filed under Homo sapiens; 0% in [7]; 11.7% in experiment [8]; -12% in experiment [9].

For the origin of these results see ChEMBL document CHEMBL3988442, “University of Dundee, Small-Polar-MMV Screening Library” (2021).
